Test results taken from PubChem BioAssay AID1159580 (chemical genetic matrix, 2015).
The campaign covered roughly 5,500 compounds. About 2,000 (36%) were called active. Not shown: some 18% with an inconclusive outcome. Cut-off read from the data, not from the text of the source: active = normalized growth mostly below about 0.91 (no sharp cut-off); inconclusive = no clear call, values can overlap the other calls; inactive = mostly above about 0.92. The list shows a part of the results.

Test: chemical genetic growth profiling, strain panel (AID 1159580);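 note: tested at 20 µM; growth read once vehicle control cultures reached saturation at 30 °C; 1 = growth at the plate median or of vehicle wells; lower values mean less growth of the strain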
Conditions: growth OD

Measured: normalized growth

CC(=O)CC(c1ccccc1)c1c(O)c2ccccc2oc1=O (configuration not stated)
inactive: S. cerevisiae deletion strains, locus YJR075W, strain HOC1, hits give low values 0.981 | S. cerevisiae deletion strains, locus YKL009W, strain mrt4, hits give low values 1 | S. cerevisiae deletion strains, locus YKL068W, hits give low values 1 | S. cerevisiae deletion strains, locus YKL085W, strain MDH1 (second series), hits give low values 0.954 | S. cerevisiae deletion strains, locus YKL085W, strain MDH1, hits give low values 0.954 | S. cerevisiae deletion strains, locus YKL160W, strain elf1, hits give low values 1 | S. cerevisiae deletion strains, locus YKL190W, strain CNB1, hits give low values 1.01 | S. cerevisiae deletion strains, locus YKR001C, strain vps1, hits give low values 1.02 | S. cerevisiae deletion strains, locus YKR026C, strain gcn3, hits give low values 0.992 | S. cerevisiae deletion strains, locus YKR091W, strain srl3, hits give low values 0.995 | S. cerevisiae deletion strains, locus YLL001W, strain dnm1, hits give low values 0.993 | S. cerevisiae deletion strains, locus YLL026W, hits give low values 0.988 | S. cerevisiae deletion strains, locus YLL041C, strain sdh2, hits give low values 0.997 | S. cerevisiae deletion strains, locus YLR027C, strain aat2, hits give low values 1 | S. cerevisiae deletion strains, locus YLR039C, strain RIC1, hits give low values 0.986 | S. cerevisiae deletion strains, locus YLR058C, strain SHM2, hits give low values 1.01 | S. cerevisiae deletion strains, locus YLR102C, strain apc9, hits give low values 1.01 | S. cerevisiae deletion strains, locus YLR113W, strain HOG1, hits give low values 0.922 | S. cerevisiae deletion strains, locus YLR221C, strain rsa3, hits give low values 1.01 | S. cerevisiae deletion strains, locus YLR258W, strain gsy2, hits give low values 1 | S. cerevisiae deletion strains, locus YLR262C, strain YPT6 (second series), hits give low values 0.881 | S. cerevisiae deletion strains, locus YLR262C, strain YPT6, hits give low values 0.99 | S. cerevisiae deletion strains, locus YLR268W, strain sec22, hits give low values 1.03 | S. cerevisiae deletion strains, locus YLR320W, strain mms22, hits give low values 1.01 | S. cerevisiae deletion strains, locus YLR330W, strain CHS5, hits give low values 1 | S. cerevisiae deletion strains, locus YLR342W, strain FKS1 (second series), hits give low values 1.02 | S. cerevisiae deletion strains, locus YLR342W, strain FKS1, hits give low values 0.995 | S. cerevisiae deletion strains, locus YLR357W, strain rsc2, hits give low values 1.03 | S. cerevisiae deletion strains, locus YLR370C, strain arc18, hits give low values 0.993 | S. cerevisiae deletion strains, locus YLR371W, strain rom2, hits give low values 1.02 | S. cerevisiae deletion strains, locus YLR384C, strain iki3, hits give low values 0.986 | S. cerevisiae deletion strains, locus YLR418C, strain cdc73, hits give low values 1.06 | S. cerevisiae deletion strains, locus YML016C, strain PPZ1, hits give low values 1.01 | S. cerevisiae deletion strains, locus YML032C, strain rad52, hits give low values 1.03 | S. cerevisiae deletion strains, locus YML120C, strain ndi1, hits give low values 1 | S. cerevisiae deletion strains, locus YML124C, strain tub3, hits give low values 1.01 | S. cerevisiae deletion strains, locus YMR058W, strain fet3, hits give low values 1.01 | S. cerevisiae deletion strains, locus YMR078C, strain ctf18, hits give low values 1.02 | S. cerevisiae deletion strains, locus YMR125W, strain sto1, hits give low values 1.01 | S. cerevisiae deletion strains, locus YMR129W, hits give low values 1 | S. cerevisiae deletion strains, locus YMR205C, strain PFK2, hits give low values 1.01 | S. cerevisiae deletion strains, locus YMR223W, strain ubp8, hits give low values 1.01 | S. cerevisiae deletion strains, locus YMR231W, strain pep5, hits give low values 1 | S. cerevisiae deletion strains, locus YMR263W, strain SAP30, hits give low values 1.01 | S. cerevisiae deletion strains, locus YMR307W, strain GAS1, hits give low values 1.05 | S. cerevisiae deletion strains, locus YNL067W, strain RPL9B, hits give low values 1.01 | S. cerevisiae deletion strains, locus YNL071W, strain lat1, hits give low values 1 | S. cerevisiae deletion strains, locus YNL128W, strain TEP1, hits give low values 1.03 | S. cerevisiae deletion strains, locus YNL153C, strain GIM3, hits give low values 1 | S. cerevisiae deletion strains, locus YNL183C, strain NPR1, hits give low values 0.942 | S. cerevisiae deletion strains, locus YNL209W, strain ssb2, hits give low values 0.998 | S. cerevisiae deletion strains, locus YNL233W, strain BNI4, hits give low values 1.01 | S. cerevisiae deletion strains, locus YNL248C, strain rpa49, hits give low values 1.01 | S. cerevisiae deletion strains, locus YNL250W, strain rad50, hits give low values 1.05 | S. cerevisiae deletion strains, locus YNL271C, strain bni1, hits give low values 1.01 | S. cerevisiae deletion strains, locus YNL298W, strain CLA4, hits give low values 1.03 | S. cerevisiae deletion strains, locus YNL307C, strain MCK1, hits give low values 1.06 | S. cerevisiae deletion strains, locus YNL322C, strain KRE1 (second series), hits give low values 0.989 | S. cerevisiae deletion strains, locus YNL322C, strain KRE1, hits give low values 1.02 | S. cerevisiae deletion strains, locus YNR049C, strain mso1, hits give low values 0.995 | S. cerevisiae deletion strains, locus YNR052C, strain pop2, hits give low values 1.03 | S. cerevisiae deletion strains, locus YOL006C, strain TOP1, hits give low values 1 | S. cerevisiae deletion strains, locus YOL012C, strain htz1 1.19 | S. cerevisiae deletion strains, locus YOL147C, strain pex11, hits give low values 1.01 | S. cerevisiae deletion strains, locus YOR001W, strain rrp6, hits give low values 1.02 | S. cerevisiae deletion strains, locus YOR061W, strain CKA2, hits give low values 1.01 | S. cerevisiae deletion strains, locus YOR069W, strain VPS5, hits give low values 1 | S. cerevisiae deletion strains, locus YOR070C, strain gyp1, hits give low values 0.996 | S. cerevisiae deletion strains, locus YOR080W, strain dia2, hits give low values 1 | S. cerevisiae deletion strains, locus YOR083W, strain WHI5, hits give low values 1.01 | S. cerevisiae deletion strains, locus YOR106W, strain vam3, hits give low values 0.992 | S. cerevisiae deletion strains, locus YOR136W, strain idh2, hits give low values 1.03 | S. cerevisiae deletion strains, locus YOR144C, strain elg1, hits give low values 1.01 | S. cerevisiae deletion strains, locus YOR184W, strain ser1, hits give low values 1.04 | S. cerevisiae deletion strains, locus YOR231W, strain MKK1, hits give low values 0.983 | S. cerevisiae deletion strains, locus YOR265W, strain rbl2, hits give low values 0.984 | S. cerevisiae deletion strains, locus YOR270C, strain vph1, hits give low values 1.02 | S. cerevisiae deletion strains, locus YOR290C, strain snf2, hits give low values 1.01 | S. cerevisiae deletion strains, locus YOR316C, strain cot1, hits give low values 1.01 | S. cerevisiae deletion strains, locus YPL051W, strain arl3, hits give low values 0.994 | S. cerevisiae deletion strains, locus YPL055C, strain LGE1, hits give low values 1.05 | S. cerevisiae deletion strains, locus YPL078C, strain atp4, hits give low values 1.02 | S. cerevisiae deletion strains, locus YPL106C, strain sse1, hits give low values 1.02 | S. cerevisiae deletion strains, locus YPL240C, strain hsp82, hits give low values 1 | S. cerevisiae deletion strains, locus YPL241C, strain CIN2, hits give low values 1.01 | S. cerevisiae deletion strains, locus YPL256C, strain CLN2, hits give low values 0.955 | S. cerevisiae deletion strains, locus YPR119W, strain clb2, hits give low values 1.01 | S. cerevisiae deletion strains, locus YPR141C, strain kar3, hits give low values 1.01 | S. cerevisiae deletion strains, locus YPR163C, strain tif3, hits give low values 1.02 | S. cerevisiae deletion strains, locus YPR167C, strain met16, hits give low values 1.01 | S. cerevisiae deletion strains, strain wtn01, hits give low values 1 | S. cerevisiae strains, strain wild type, hits give low values 1.02
